Experimental data as given in PubChem BioAssay (NCATS).
Inconclusive results are not listed. Unmarked numbers belong to inactive results. Activity calls are given as the source filed them. Calls come from the whole dose curve; as a rule, active = well fitted inhibition curve with a large enough effect; inconclusive = small, poorly fitted or top-dose-only effect; inactive = flat fitted curve, though single readings scatter. Where a SMILES comes first, the peptide text is derived from it. Bridges are numbered along the chain shown (N, C = ends). [ ]: non-standard residue; d: D form. hArg = N=C(N)NCCCC[C@H](N)C(=O)O; Mpa = O=C(O)CCS
Potency is the fitted concentration of half-maximal effect.

Each compound was assayed on 3D7 (assay: qHTS profiling for inhibitors of Plasmodium falciparum proliferation (AID 504749; note: nearly all actives have a fitted effect of over 60% in size;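 for activity, negative = inhibition: 0% = DMSO vehicle and full inhibition = artemisinin control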)). Conditions: P. falciparum in erythrocytes, SYBR Green DNA, 72 h; series mostly up to 28.7 µM; activity, negative = inhibition: at the top concentration.
In short: (§1)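 P. falciparum-infected erythrocytes (0.3% parasitemia, 2.5% hematocrit final) were exposed to compounds for 72 h at 37 C in 5% CO2, then lysed with SYBR Green buffer overnight at room temperature; parasite DNA fluorescence was normalized to artemisinin and DMSO controls.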
In the case of `COc1ccc2cc(CCC(C)=O)ccc2c1`, the “activity, negative = inhibition” value is reported as -5.78% [at 12.8 µM]. `O=C(c1ccccc1)C(O)c1ccccc1` (configuration not stated) was tested, and the “activity, negative = inhibition” value was -27.7%. In the case of `CCCCCCCC(=O)OCC(COC(=O)CCCCCCC)OC(=O)CCCCCCC`, the “activity, negative = inhibition” value is reported as 1.17%. `Nc1ccc(S(=O)(=O)c2ccc(N)cc2)cc1` was tested, and the “activity, negative = inhibition” value was -12.2%. `O=C(O)c1ccc(OCCCOc2ccc(C(=O)O)cc2)cc1` was tested, and the “activity, negative = inhibition” value was 0.85%. With `Cc1c(NC(=O)c2cccnc2)c(=O)n(-c2ccccc2)n1C` the “activity, negative = inhibition” value was 8.54% [at 12.8 µM]. With `Cc1cccc(C)c1NC(=O)CC12CCCN1CCC2` the “activity, negative = inhibition” value was -9.62%. With `CC(C)=CCC/C(C)=C/CO` the “activity, negative = inhibition” value was 0.23%. For `CC(=O)Oc1cccc(O)c1`, the “activity, negative = inhibition” value was 5.09%. For `COc1ccc(C(=O)NCc2ccc(OCCN(C)C)cc2)cc1OC`, the “activity, negative = inhibition” value was 0.0337%. With `CCOc1cc(NC(C)=O)ccc1C(=O)OC` the “activity, negative = inhibition” value was 0.977%. With `CCN1CC(CCN2CCOCC2)C(c2ccccc2)(c2ccccc2)C1=O` (configuration not stated) the “activity, negative = inhibition” value was -8.86%. For `NC(=O)[C@@H]1CSSCCC(=O)N[C@@H](CCCCN=C(N)N)C(=O)NCC(=O)N[C@@H](CC(=O)O)C(=O)N[C@@H](Cc2c[nH]c3ccccc23)C(=O)N2CCC[C@H]2C(=O)N1` ([Mpa][hArg]GDWPC-NH2; disulfide 1-7), the “activity, negative = inhibition” value was 7.86%. With `CC(=O)OC[C@H]1O[C@@](COC(C)=O)(O[C@H]2O[C@H](COC(C)=O)[C@@H](OC(C)=O)[C@H](OC(C)=O)[C@H]2OC(C)=O)[C@@H](OC(C)=O)[C@@H]1OC(C)=O` the “activity, negative = inhibition” value was 3.98%. In the case of `CC(=O)N[C@@H](Cc1ccc(O)cc1)C(=O)O`, the “activity, negative = inhibition” value is reported as 6.7%. `C[C@@H]1O[C@@H](OC[C@H]2O[C@@H](Oc3c(-c4ccc(O)c(O)c4)oc4cc(O)cc(O)c4c3=O)[C@H](O)[C@@H](O)[C@@H]2O)[C@H](O)[C@H](O)[C@H]1O` was tested, and the “activity, negative = inhibition” value was 1.82%. In the case of `CC(CSC(=O)c1ccccc1)C(=O)N1C[C@@H](Sc2ccccc2)C[C@H]1C(=O)O` (some centres not stated), the “activity, negative = inhibition” value is reported as 1.83%. For `O[C@@H]1CO[C@H]2[C@@H]1OC[C@@H]2O`, the “activity, negative = inhibition” value was -0.0617%. In the case of `NC(=O)CCCCC1CCSS1` (configuration not stated), the “activity, negative = inhibition” value is reported as 8.02%. In the case of `Cc1c(I)c(=O)n(-c2ccccc2)n1C`, the “activity, negative = inhibition” value is reported as 9.97%. In the case of `NCc1ccc(S(N)(=O)=O)cc1`, the “activity, negative = inhibition” value is reported as 3.92% [at 12.8 µM]. `Cc1cc(C)c(NC(=O)CN(CC(=O)O)CC(=O)O)c(C)c1Br` was tested, and the “activity, negative = inhibition” value was 2.99%. For `O=C(O)CCCCC1CCSS1` (configuration not stated), the “activity, negative = inhibition” value was 4.77%. `CCS(=O)(=O)CCn1c([N+](=O)[O-])cnc1C` was tested, and the “activity, negative = inhibition” value was 0.446% [at 12.8 µM]. In the case of `COc1ccc(NS(=O)(=O)c2ccc(N)cc2)nn1`, the “activity, negative = inhibition” value is reported as 12.6% [at 12.8 µM]. In the case of `CCCCCCCCCCOc1cc2c(=O)c(C(=O)OCC)c[nH]c2cc1OCC`, the Potency is reported as 0.0022 µM (active). In the case of `O=C(OOC(=O)c1ccccc1)c1ccccc1`, the “activity, negative = inhibition” value is reported as -4.34%. In the case of `CCCCCCCCCCC(CO)CCCCCCCC` (configuration not stated), the “activity, negative = inhibition” value is reported as -2.21%. `CN(C/C=C/C#CC(C)(C)C)Cc1cccc2ccccc12` was tested, and the “activity, negative = inhibition” value was 9.12%.

What follows are compounds tested on 7G8 in the same assay as above. Conditions: P. falciparum in erythrocytes, SYBR Green DNA, 72 h; series mostly up to 28.7 µM; activity, negative = inhibition: at the top concentration.
In short: as §1
For `COc1ccc2cc(CCC(C)=O)ccc2c1`, the “activity, negative = inhibition” value was -19% [at 12.8 µM]. `O=C(c1ccccc1)C(O)c1ccccc1` (configuration not stated) was tested, and the “activity, negative = inhibition” value was -29.9%. In the case of `CCCCCCCC(=O)OCC(COC(=O)CCCCCCC)OC(=O)CCCCCCC`, the “activity, negative = inhibition” value is reported as -6.47%. `COc1nccnc1NS(=O)(=O)c1ccc(N)cc1` was tested, and the “activity, negative = inhibition” value was 0.49%. With `O=C(O)c1ccc(OCCCOc2ccc(C(=O)O)cc2)cc1` the “activity, negative = inhibition” value was 14.7%. In the case of `Cc1cccc(C)c1NC(=O)CC12CCCN1CCC2`, the “activity, negative = inhibition” value is reported as -20.6%. With `C[C@H]1COc2c(C3(N)CC3)c(F)cc3c(=O)c(C(=O)O)cn1c23` the “activity, negative = inhibition” value was -19.8%. For `CC(C)=CCC/C(C)=C/CO`, the “activity, negative = inhibition” value was -17%. For `COc1ccc(C(=O)NCc2ccc(OCCN(C)C)cc2)cc1OC`, the “activity, negative = inhibition” value was -7.32%. `CCOc1cc(NC(C)=O)ccc1C(=O)OC` was tested, and the “activity, negative = inhibition” value was -14%. In the case of `NC(=O)[C@@H]1CSSCCC(=O)N[C@@H](CCCCN=C(N)N)C(=O)NCC(=O)N[C@@H](CC(=O)O)C(=O)N[C@@H](Cc2c[nH]c3ccccc23)C(=O)N2CCC[C@H]2C(=O)N1` ([Mpa][hArg]GDWPC-NH2; disulfide 1-7), the “activity, negative = inhibition” value is reported as 0.89%. In the case of `Cc1[nH]c(C)c(Cl)c(=O)c1Cl`, the Potency is reported as 11.2 µM (active). `CC(=O)OC[C@H]1O[C@@](COC(C)=O)(O[C@H]2O[C@H](COC(C)=O)[C@@H](OC(C)=O)[C@H](OC(C)=O)[C@H]2OC(C)=O)[C@@H](OC(C)=O)[C@@H]1OC(C)=O` was tested, and the “activity, negative = inhibition” value was -21.9%. With `C[C@@H]1O[C@@H](OC[C@H]2O[C@@H](Oc3c(-c4ccc(O)c(O)c4)oc4cc(O)cc(O)c4c3=O)[C@H](O)[C@@H](O)[C@@H]2O)[C@H](O)[C@H](O)[C@H]1O` the “activity, negative = inhibition” value was -0.833%. For `CC(CSC(=O)c1ccccc1)C(=O)N1C[C@@H](Sc2ccccc2)C[C@H]1C(=O)O` (some centres not stated), the “activity, negative = inhibition” value was 7.52%. In the case of `O[C@@H]1CO[C@H]2[C@@H]1OC[C@@H]2O`, the “activity, negative = inhibition” value is reported as -23.8%. `Cc1c(I)c(=O)n(-c2ccccc2)n1C` was tested, and the “activity, negative = inhibition” value was -29.1%. `Cc1cc(OI)c(C(C)C)cc1-c1cc(C(C)C)c(OI)cc1C` was tested, and the Potency was 7.94 µM (active). In the case of `Cc1cc(C)c(NC(=O)CN(CC(=O)O)CC(=O)O)c(C)c1Br`, the “activity, negative = inhibition” value is reported as -12.5%. `CCS(=O)(=O)CCn1c([N+](=O)[O-])cnc1C` was tested, and the “activity, negative = inhibition” value was 5.84% [at 12.8 µM]. `COc1ccc(NS(=O)(=O)c2ccc(N)cc2)nn1` was tested, and the “activity, negative = inhibition” value was -12.4% [at 12.8 µM]. `CCCCCCCCCCOc1cc2c(=O)c(C(=O)OCC)c[nH]c2cc1OCC` was tested, and the Potency was 0.0028 µM (active). With `O=C(OOC(=O)c1ccccc1)c1ccccc1` the “activity, negative = inhibition” value was 5.5%.
